Source: PubChem (National Center for Advancing Translational Sciences (NCATS))
Hits are enriched below; roughly 7.3% of the tested compounds scored in any of these assays.
Luc counter = Counterscreen for Luciferase (Kinase-Glo TM) Inhibition | Luciferin 4-monooxygenase (Photuris pensylvanica), Q27757 | Kinase-Glo luciferase, ATP luminescence, 8 min | Potency, µM (series often up to 38.3 µM), usual class: inhibitors | actives 0.28% (n = 200,000) | AID 1379, 2008; also: nearly all actives have a fitted effect of over 60% in size
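Compounds were added to a substrate mix at pH 7.2 (50 mM imidazole, 10 uM ATP, within the enzyme's linear range), followed by Kinase-Glo detection reagent; luminescence was measured after 8 minutes at ambient temperature.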
ELG1 genotoxic = qHTS screen for small molecules that induce genotoxicity in human embryonic kidney (HEK293T) cells expressing luciferase-tagged ELG1; HEK293T ELG1-luciferase reporter, luminescence, 16 h; Potency, µM (doses to about 46 µM), hits mostly activators; actives 1.3% (n = 330,000); AID 504466, 2011; also: nearly all actives have a fitted effect of over 60% in size
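Genotoxic stress is detected as increased luminescence from luciferase-tagged ELG1 in HEK293T cells, measured with ONE-Glo after a 16 hr treatment at 37 °C.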
NPC1 promoter act = qHTS Assay for NPC1 Promoter Activators | Huh7 NPC1 promoter luciferase reporter, 24 h | AID 485313, 2010 | actives 2.4% (n = 320,000) | Potency, µM (highest dose often 9.22 µM), hits mostly activators; also: nearly all actives have a fitted effect of over 60% in size
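Stably transfected Huh7 (NPC1 promoter→luciferase), 1500 cells/well in Opti-MEM + 10% FBS, 2 h settle, then compound 24 h at 37 °C. Luminescence after 10 min with Amplite reagent.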
Rab9 promoter act = qHTS Assay for Rab9 Promoter Activators | actives 2.8% (n = 320,000) | Huh7 Rab9 promoter-luciferase reporter, luminescence, 24 h | Potency, µM (highest dose often 9.22 µM), most hits filed as activators | AID 485297, 2010; also: nearly all actives have a fitted effect of over 60% in size
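Cell-based reporter: Huh7 stable for Rab9 promoter-driven luciferase, plated in reduced-serum medium with 10% FBS at 1500 cells/well, compound-treated 24 h at 37 °C, luminescence read after 10 min reagent.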
SMN2 splice up = qHTS Assay for Enhancers of SMN2 Splice Variant Expression | HEK293 SMN2-luciferase splicing reporter, luminescence, 30-36 h | Potency, µM (titrated, usually from 46.1 µM), hits mostly activators | actives 2.8% (n = 210,000) | AID 1458, 2008; also: nearly all actives have a fitted effect of over 55% in size
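qHTS luciferase splicing reporter: luminescence rises when SMN2 exon 7 is included in transfected HEK293 cells. Compound exposure lasted 30-36 h at 37C, with 4.5 mM final sodium butyrate as control, followed by a ONE-Glo read.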
FLuc modulator = qHTS profiling assay for firefly luciferase inhibitor/activator using purifed enzyme and Km concentrations of substrates (counterscreen for miR-21 project); Luciferin 4-monooxygenase (Photinus pyralis), P08659; purified FLuc, Km substrates, luminescence inhibition; Potency, µM (highest dose often 57.5 µM), most hits filed as inhibitors; actives 6.9% (n = 360,000); AID 588342, 2011; also: nearly all actives have a fitted effect of over 55% in size
Target sequence (P08659 whole entry, looked up): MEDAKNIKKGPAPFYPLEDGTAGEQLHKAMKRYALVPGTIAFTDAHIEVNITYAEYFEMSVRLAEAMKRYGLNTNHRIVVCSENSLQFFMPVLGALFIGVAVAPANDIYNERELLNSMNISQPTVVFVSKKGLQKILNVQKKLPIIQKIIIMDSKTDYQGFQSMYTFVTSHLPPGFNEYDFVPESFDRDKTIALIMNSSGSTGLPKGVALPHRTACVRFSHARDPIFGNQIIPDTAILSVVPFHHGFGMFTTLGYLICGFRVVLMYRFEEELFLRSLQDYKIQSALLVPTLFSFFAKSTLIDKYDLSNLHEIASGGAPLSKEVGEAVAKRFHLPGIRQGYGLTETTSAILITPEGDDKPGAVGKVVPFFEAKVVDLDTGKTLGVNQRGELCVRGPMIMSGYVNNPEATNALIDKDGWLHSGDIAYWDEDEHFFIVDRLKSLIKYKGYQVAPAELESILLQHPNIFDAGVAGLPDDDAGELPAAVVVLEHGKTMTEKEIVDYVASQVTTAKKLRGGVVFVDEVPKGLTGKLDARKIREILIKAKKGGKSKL
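Purified P. pyralis luciferase, 10 nM final, with Km-level 10 uM D-luciferin and 10 uM ATP in 50 mM Tris acetate pH 7.5, 10 mM Mg acetate, 0.01% Tween-20, 0.05% BSA; 6-point qHTS titration about 60 µM downward; luminescence read.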
A number is an active result; 0 = inactive; ? = inconclusive; - = no result shown; [ ] = another dose, or the depositor's remark. Calls follow the shape of the dose curve; as a rule, active = well fitted curve in the direction sought with a large enough effect; inconclusive = small, poorly fitted or top-dose-only effect, or another doubt; inactive = no such curve, though single readings can be large; an effect the other way counts as inactive or inconclusive.

SMILES	Luc counter	ELG1 genotoxic	NPC1 promoter act	Rab9 promoter act	SMN2 splice up	FLuc modulator
CSc1ccc(/C=C2\C(=N)N3N=C(CC(=O)N4CCOCC4)SC3=NC2=O)cc1	-	0	0	0	-	?
COC(=O)c1ccccc1NC(=O)N1CCC(n2c(C)nc3cccnc32)CC1	-	-	-	-	-	0
CCCSCCCNC(=O)c1ccc(Cn2c(=O)c3cccn3c3cccnc32)cc1	-	-	-	-	-	0
Cc1ccccc1OCC(=O)Nc1cccc(C(=O)O)c1	0	0	?	?	1.58µM	0.0953µM
CCOc1ccccc1NC(=O)C(C)N(c1ccccc1)S(C)(=O)=O (configuration not stated)	-	-	-	-	0	0
CCOC(=O)c1ccccc1NC(=O)CN1CCCN(Cc2cccc(Cl)c2)S1(=O)=O	-	-	-	-	-	0
COc1ccccc1C1N=C(c2ccccc2C)NO1 (configuration not stated)	-	10µM	0	?	-	8.5µM
CC(C)C(=O)Nc1cccc(-c2nc3ncccc3o2)c1	-	0	0	0	-	0
CCOc1cc(-c2c(C#N)c(N)nc3c2CCc2ccccc2-3)ccc1O	0	0	0	0	12.6µM	0
Nc1c(C(=O)Nc2cccc(C(=O)O)c2)sc2nc3c(cc12)CCCC3	-	?	?	1.3µM	-	0.067µM
CCOc1ccc(NC(=O)c2cc(S(=O)(=O)NC3CCCC3)ccc2F)cc1	-	-	-	-	-	0
Cc1ccc(C)c(CSc2nc3ncccc3[nH]2)c1	-	-	-	-	-	0
COc1ccc(CNCc2c(C(=O)O)c(C)n(Cc3ccccc3C)c2C)cc1OC	-	-	-	-	0	0
Cc1ccc(C2CCN(C(=O)Nc3ccccc3)C2)cc1 (configuration not stated)	0	?	4.5µM	4µM	?	12µM
CCOC(=O)c1ccc(NC(=O)c2ccccc2[N+](=O)[O-])cc1	0	0	0	0	18µM	?
Fc1cccc(Cl)c1/C=N\N=C1c2ccccc2-c2ccccc21	0[7.66 µM]	-	-	-	0[9.22 µM]	-
COc1ccc(-c2cc(C(=O)Oc3ccc(Br)cc3)c3ccccc3n2)cc1	-	-	-	-	0	?
Cc1ccc(N=Nc2c(O)c3ccccc3[nH]c2=O)c(S(=O)(=O)N(C)C)c1	0[7.66 µM]	?	0	0	0[9.22 µM]	1.3µM
CCC(C(=O)Nc1ccccc1OC)n1nc(C)c2sc3ccccc3c2c1=O (configuration not stated)	-	-	-	-	-	0
N#Cc1ccc(/C=C/C(=O)c2ccccc2)cc1	-	?	0	0	-	5.36µM
O=C(Nc1nc2n(n1)C(c1ccc(F)cc1)C=C(c1ccc(Cl)cc1)N2)c1ccc([N+](=O)[O-])cc1 (configuration not stated)	-	-	-	-	-	0
Cc1ccccc1OCCCSc1nc2ccccc2[nH]1	-	0	0	0	-	24µM
Cc1c(NC(=O)c2ccc(Cl)cc2)cc(C(C)C)c(O)c1S(=O)(=O)c1ccccc1	-	-	-	-	16µM	?
COc1ccccc1NC(=O)COC(=O)c1ccccc1OCC(=O)Nc1ccc(SC(F)F)cc1	0	?	0	0	0	0
COc1ccc(/C=N\NC(=O)c2sccc2C)cc1Cn1nc(C)cc1C	-	9.2µM	0	0	-	0
SMILES	Luc counter	ELG1 genotoxic	NPC1 promoter act	Rab9 promoter act	SMN2 splice up	FLuc modulator
COc1cc(NC(=O)c2ccc(Cl)cc2)c2ncccc2c1	-	0	0	0	-	?
Cc1c(C)c2ccc(OCc3ccc(C(=O)O)o3)c(C)c2oc1=O	0	?	0	0	0	10.7µM
C=CCN(C(=O)c1oc2c(Cl)cc(C)cc2c1C)C1CCS(=O)(=O)C1 (configuration not stated)	-	?	3.5µM	3.5µM	-	11µM
Cc1cc(C)c(OCC(=O)Nc2cccc(O)c2)cc1C	0	5.2µM	0	?	0	1.5µM
Cc1ccc(-c2cc(C(=O)N/N=C/c3ccoc3)c3ccccc3n2)cc1	-	0	0	0	-	4.8µM
Cc1ccc(OCc2nc3ccccc3[nH]2)cc1	0	?	1.4µM	0.63µM	3.5µM	1.3µM
COc1ccc(OCc2cc(C(=O)N3CCN(CC4CC4)CC3)no2)c(Cl)c1	-	0[9.26 µM]	?	?	-	?
CC(=O)Oc1ccc(C)cc1-n1nc2ccccc2n1	?	?	2.82µM	4.47µM	?	21.3µM
Cc1c(C(=O)OC(C)C)sc(N)c1C(=O)OC(C)C	0	0	0	0	0	21µM
COc1ccccc1C1C(C(N)=O)=C(C)Nc2nc(-c3ccccc3Cl)nn21 (configuration not stated)	0	0	0	0	0	0
Cc1cc(NC(=O)c2ccccc2)ccc1NC(=O)c1ccccc1Cl	-	0	0	0	-	?
COc1ccc(-c2nc(-c3cccnc3)no2)cc1OC	-	?	?	?	-	17µM
O=C(O)c1ccc(N/N=C/C2=Cc3ccccc3OC2)cc1	-	?	0.63µM	1µM	-	0.95µM
O=C(O)c1cc(Br)ccc1NN=C1CCCCC1	0	0	0	0	0	?
Cc1cc(C(=O)CSc2nncs2)c(C)n1-c1ccc2c(c1)OCO2	0	0	?	2.2µM	0	19µM
Cc1ccc(NC(=O)CN2C(=O)CCn3nc(-c4cccn4C)cc32)c(Cl)c1	-	-	-	-	-	0
COc1ccc(C(=O)Nn2c(SCC(=O)NCC3CCCO3)nc3ccccc3c2=O)cc1 (configuration not stated)	?	?	0.501µM	0.398µM	0	0.757µM
C/C(=N\NC(=O)c1ccn(C)n1)c1cccc(NC(=O)c2ccncc2)c1	0	0	0	0	0	15.1µM
Cc1cnc(C(=O)Nc2ccc(N3CCOCC3)cc2)cn1	0	?	0	?	?	?
Cc1cccc(NS(=O)(=O)c2cc(C(=O)O)ccc2Cl)c1	0	-	-	-	-	-
Oc1ccc(C2=NNC(=NCc3ccc4c(c3)OCO4)SC2)c(O)c1	0	?	0	0	0	?
COc1ccc(C2C(=O)N(C3CCCCCC3)CC(=O)N2Cc2ccc(C)cc2)cc1 (configuration not stated)	-	-	-	-	-	0
CCc1noc(C)c1C(=O)Nc1nc(-c2ccc(NC(C)=O)cc2)cs1	-	0	0	0	-	0
O=C(CC(c1ccco1)S(=O)(=O)c1ccccc1)c1ccccc1 (configuration not stated)	-	0	0	0	-	21µM
CCOc1ccc(C2C(C(=O)Nc3ccc(C)cc3C)=C(C)Nc3c(C(=O)Nc4ccc(C)cc4)cnn32)cc1OC (configuration not stated)	-	-	-	-	-	0
SMILES	Luc counter	ELG1 genotoxic	NPC1 promoter act	Rab9 promoter act	SMN2 splice up	FLuc modulator
CC(C)(C)OC(=O)N1CCC(c2c(C(=O)N3CCCCC3)cnn2-c2ccccc2Cl)CC1	-	-	-	-	-	0
CN1CCN(c2ccc(NC(=O)c3ccc4c(c3)OCCO4)cc2)CC1	0	4.6µM	2.2µM	3.2µM	11µM	6µM
CC(C)COC(=O)c1ccc(NC(=O)C2C3CCC(C3)C2C(=O)O)cc1 (configuration not stated)	0	?	3.98µM	1.12µM	0	16.9µM
Cc1ccc2cc(NC(=O)c3ccccc3C)ccc2n1	-	?	2.8µM	3.5µM	-	5.4µM
Cc1cc(C)cc(-n2c(C)cc(C(=O)CSc3nnnn3C)c2C)c1	0	0	0	0	0	0
COc1ccc(NC(=O)CCCN2C(=O)CCn3nc(-c4cn(C)c5ccccc45)cc32)cc1	-	-	-	-	-	0
CC(C)(C)C(=O)NC(=S)NCCc1ccccc1	0	0	?	?	0	17µM
COc1cc(C2c3c(-c4ccccc4O)n[nH]c3C(=O)N2Cc2ccco2)ccc1OCC(C)C (configuration not stated)	-	-	-	-	0	0
